Source: PubChem (several laboratories)
In the library only some 1.4% were active in any assay of this set; here they are far more common.
MsrA act = bovine MsrA enzyme activators, primary screen, biochemical, absorbance, HTS; purified bovine MsrA, absorbance read-out; activation, % at 10.6 µM; hit rate 0.3% among 360,000; in the data active = activation above about 7.5%;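 note: 0% = vehicle and 100% = reference activator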
p-CIP stab down = p/CIP-EGFP fusion destabilizers, primary screen, fluorescence, F442A cells; 16 h; decrease of EGFP signal, % at 10 µM; hit rate 0.01% among 290,000;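 active = EGFP signal decrease of at least 30% at 10 µM or well 3 SD below plate mean, unless failing retest; inactive = the rest, including hits failing retest or dose response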
14-3-3 Bad inh = inhibitors of 14-3-3 zeta/Bad binding, primary screen, biochemical, TR-FRET, bovine 14-3-3 zeta; hit rate 0.71% among 220,000; inhibition, % at 21.7 µM; TR-FRET 14-3-3zeta/Dy647-pBad peptide displacement, 1 h; 14-3-3 protein zeta/delta (Bos taurus), P63103;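 active = inhibition above about 70%, limit read from the data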;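 note: 0% = full 14-3-3 plus peptide FRET controls and 100% = background without 14-3-3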
Target sequence (P63103 whole entry, looked up): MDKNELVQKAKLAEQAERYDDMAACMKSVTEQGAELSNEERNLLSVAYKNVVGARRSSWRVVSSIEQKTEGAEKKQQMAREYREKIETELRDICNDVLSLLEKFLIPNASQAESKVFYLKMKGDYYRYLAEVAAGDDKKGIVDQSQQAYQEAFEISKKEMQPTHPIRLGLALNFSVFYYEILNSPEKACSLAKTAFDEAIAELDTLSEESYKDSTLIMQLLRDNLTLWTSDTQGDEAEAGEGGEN
MsrA inh = bovine MsrA enzyme inhibitors, primary screen, biochemical, absorbance, HTS; hit rate 0.75% among 360,000; Methionine sulfoxide reductase A (Bos taurus); inhibition, % at 15.5 µM; purified bovine MsrA, absorbance read-out; AID 651718, 2012; in the data active = inhibition above about 4.5%;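 note: 0% = vehicle wells with enzyme and 100% = reference inhibitor wells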
MsrA act confirm = bovine MsrA activators, retest, confirmation, biochemical, absorbance, HTS; hit rate 12% among 1,000; activation, % at 10.6 µM; shares compounds with MsrA act; purified bovine MsrA, absorbance read-out; in the data active = activation above about 4%;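 note: enzyme coupled to thioredoxin and thioredoxin reductase with NADPH; 0% = vehicle wells and 100% = reference activator wells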
* hit, by the source's call; . = no result given.

SMILES | MsrA act | p-CIP stab down | 14-3-3 Bad inh | MsrA inh | MsrA act confirm
FC(F)(F)c1cccc(-c2nc3nc(Cl)c(Cl)nc3[nH]2)c1 | 12.0* | -26.4 | 2.3 | . | -3.6
O=C(N[C@H](C(=O)N1CCC[C@H]1C(=O)NCc1ccccc1)C1CCCCC1)c1ccc(Cl)c(Cl)c1 | . | . | . | 1.6 | .
Cc1ccc(S(=O)(=O)NC2=C(N3CCN(Cc4ccccc4)CC3)C(=O)c3ccccc3C2=O)cc1 | 7.8* | -0.7 | 8.0 | -0.9 | -1.4
NS(=O)(=O)c1ccc(NC(=O)COC(=O)c2ccc([N+](=O)[O-])s2)cc1 | 27.8* | -2.2 | 8.6 | 2.0 | 12.0*
OCCNCCSc1ccc(Cl)cc1 | 9.3* | 0.9 | 19.6 | -0.9 | 0.3
CN(C)C(CNC(=S)Nc1ccccc1Cl)c1cccnc1 (stereo not drawn) | 7.9* | -0.2 | -8.5 | -0.8 | -1.1
c1ccc(-c2onc(-c3ccco3)c2-c2ccc3[nH]ccc3c2)cc1 | -1.7 | -10.2 | . | -0.3 | .
O=C(N/N=C/c1ccc(-c2ccc(S(=O)(=O)Nc3ncccn3)cc2)o1)c1cc2ccccc2cc1O | -4.4 | -4.7 | 6.0 | 4.0 | .
CN(Cc1cn[nH]c1-c1ccc2c(c1)OCO2)C1CCOCC1 | -1.9 | 2.1 | 1.4 | -0.4 | .
COC(=O)[C@]12C[C@H](CC(=O)N3CCN(C(=O)C4CC4)CC3)C(=O)N(CCC3=CCCCC3)C1=C[C@H](C(C)(C)C)O[C@@H]2C | . | . | . | -0.8 | .
COc1ccc2c(c1)[C@@]1(OCCC=C[C@H]1C)C(=O)N2CC1CC1 | . | . | . | -0.7 | .
CCN(CC)CCn1c2c(c(SCC(=O)Nc3nc4ccc(C)cc4s3)nc1=O)CCC2 | 7.9* | . | . | 0.2 | -0.7
CN(C(=O)COC(=O)CCC(=O)c1ccc(Cl)cc1)c1c(N)n(Cc2ccccc2)c(=O)[nH]c1=O | -4.3 | . | . | -1.1 | .
N#C/C(=C\c1ccc[nH]1)C(=O)Nc1ccccc1F | -5.7 | -0.9 | . | 3.1 | .
N#CCCN(Cc1cccnc1)C(=O)Nc1ccc(Cl)c(Cl)c1 | 9.1* | 1.3 | -0.8 | 1.4 | -2.2
COc1ccc2oc(=O)c(C(=O)NCCc3ccc(OC)c(OC)c3)cc2c1 | 7.7* | 4.0 | . | -0.9 | 2.2
Cc1cccn2c(=O)c(/C=N/O)c(NCc3ccccc3)nc12 | -4.2 | -10.7 | 5.5 | 0.6 | .
O=C(NCc1ccccc1)Nc1cccn(Cc2ccccc2Cl)c1=O | 9.1* | 15.3 | -12.4 | 1.9 | -1.6
COc1ccc(C(=O)NC(=S)Nc2ccc(S(=O)(=O)Nc3cc(C)on3)cc2)cc1OC | 8.2* | 0.5 | -14.1 | -0.7 | -1.2
Cc1cc(C#N)c(C)n1-c1cc(C(F)(F)F)ccc1N1CCOCC1 | 8.6* | -5.5 | -6.0 | -0.9 | 0.2
CC(C)(C)C1CCC(OCC(O)CN2CCCC2)CC1 (stereo not drawn) | -3.2 | 3.1 | -5.3 | -1.0 | .
O=C(Nc1ccc([N+](=O)[O-])cn1)c1cccnc1 | -5.4 | 5.8 | . | -0.1 | .
Cc1[nH]nc2c1C(c1c[nH]c3ccccc13)C(C#N)=C(N)O2 (stereo not drawn) | -1.9 | 4.7 | -0.6 | 0.7 | .
COC(=O)[C@]12CCCCC=C1N(CCc1ccc(OC)c(OC)c1)C(=O)[C@H](CC(=O)NCCC(C)C)C2 | . | . | . | 0.0 | .
CCOC(=O)Nc1ccc2c(c1)N(C(=O)CN(CC)CC)c1ccccc1C=C2 | 7.9* | -6.4 | 21.0 | -1.1 | -0.1
SMILES | MsrA act | p-CIP stab down | 14-3-3 Bad inh | MsrA inh | MsrA act confirm
CCn1c(=O)cc(OCC(=O)O)c2ccccc21 | 14.4* | -1.9 | -5.8 | -1.6 | -1.3
OC(c1ccccc1)(c1ccccc1)C1CCN(CCCOc2ccncc2)CC1 | . | . | . | -0.3 | .
CCCCCCCC[n+]1cccc(C(=O)N(CC)CC)c1 | 17.6* | -6.1 | 7.6 | -0.2 | -2.5
Cc1ccc(-n2ccc(=O)c(C(=O)Nc3ccc(S(=O)(=O)Nc4nccc(C)n4)cc3)n2)cc1 | -5.6 | 1.8 | . | 1.6 | .
CCS(=O)(=O)Nc1cccc(-c2cn3c(n2)SCC3)c1 | 7.7* | -16.3 | . | -1.0 | 1.2
CCOC(=O)Cc1csc(NS(=O)(=O)c2ccc(C(F)(F)F)cc2)n1 | -2.2 | -48.2 | -16.2 | 1.1 | .
Nc1nc(=S)ss1 | 38.1* | . | . | 1.5 | 28.1*
